Assay results as given in the supplement of paper PMC10105736.

What was measured:
Assay in all cases: MAPPIT interaction score (arbitrary units); higher = stronger binary interaction signal, active = hit call of the paper;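 active = MAPPIT score above the 99th percentile of random reference set scores in the same batch; inactive = at or below it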
Bx = settings: MAPPIT configuration: N-N; pair source set: screen_2
CG5618 = settings: MAPPIT configuration: N-N; pair source set: Curagen_low_conf
Lim1 = settings: MAPPIT configuration: N-N; pair source set: Curagen_high_conf
Blos2 = settings: MAPPIT configuration: N-N; pair source set: Curagen_low_conf
C15 = settings: MAPPIT configuration: N-N
CG8813 = settings: MAPPIT configuration: N-N; pair source set: Lit-BS-16
Lamtor3 = settings: MAPPIT configuration: N-N; pair source set: Curagen_high_conf
Nplp1 = settings: MAPPIT configuration: N-N; pair source set: Curagen_low_conf
Rm62 = settings: MAPPIT configuration: N-N; pair source set: Curagen_low_conf
Traf-like = settings: MAPPIT configuration: N-N; pair source set: Curagen_low_conf
row = settings: MAPPIT configuration: N-N; pair source set: Curagen_low_conf
Baldspot = settings: MAPPIT configuration: N-C; pair source set: screen_4
EMC5 = settings: MAPPIT configuration: N-C; pair source set: screen_3
Ude = settings: MAPPIT configuration: N-C; pair source set: screen_3
Blos1 = settings: MAPPIT configuration: N-N; pair source set: Finley_Y2H
Tm1 = settings: MAPPIT configuration: N-N; pair source set: screen_2
mldr = settings: MAPPIT configuration: N-N; pair source set: Finley_Y2H

Measured: MAPPIT interaction score
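Also: HEK293T cells with Epo stimulation, STAT-responsive firefly luciferase reporter, fold induction versus unstimulated cells divided by the larger fold induction of two negative controls lacking either bait or prey.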

B1: Chi (protein)
chain: MSWQDYVDNQLLASQCVTKACIAGHDGNIWAQSSGFEVTKEELSKLISGFDQQDGLTSNGVTLAGQRYIYLSGTDRVVRAKLGRSGVHCMKTTQAVIVSIYEDPVQPQQAASVVEKLGDYLITCGY
inactive: CG5618 0.207 | Lim1 1.91
active: Bx 6.14

B2: drk (protein)
chain: MEAIAKHDFSATADDELSFRKTQILKILNMEDDSNWYRAELDGKEGLIPSNYIEMKNHDWYYGRITRADAEKLLSNKHEGAFLIRISESSPGDFSLSVKCPDGVQHFKVLRDAQSKFFLWVVKFNSLNELVEYHRTASVSRSQDVKLRDMIPEEMLVQALYDFVPQESGELDFRRGDVITVTDRSDENWWNGEIGNRKGIFPATYVTPYHS
inactive: Blos2 0.473

B3: Rm62 (protein)
chain: MLKLVQYIAPRVGGATPRPTACGWGNLLLISPRSGASSEKCITQRRHFLFSSASSSGTFASSSSLCTEQRQQFHGSRRNRETILFPSTYSSLQAQSQRAFRDSSKPDSDDYVDSIPKAEQRTRTRKSLFNDPDERTEEIKIEGVMAPHDRDFGHSGRGGRGGDRGGDDRRGGGGGGNRFGGGGGGGDYHGIRNGRVEKRRDDRGGGNRFGGGGGFGDRRGGGGGGSQDLPMRPVDFSNLAPFKKNFYQEHPNVANRSPYEVQRYREEQEITVRGQVPNPIQDFSEVHLPDYVMKEIRRQGYKAPTAIQAQGWPIAMSGSNFVGIAKTGSGKTLGYILPAIVHINNQQPLQRGDGPIALVLAPTRELAQQIQQVATEFGSSSYVRNTCVFGGAPKGGQMRDLQRGCEIVIATPGRLIDFLSAGSTNLKRCTYLVLDEADRMLDMGFEPQIRKIVSQIRPDRQTLMWSATWPKEVKQLAEDFLGNYIQINIGSLELSANHNIRQVVDVCDEFSKEEKLKTLLSDIYDTSESPGKIIIFVETKRRVDNLVRFIRSFGVRCGAIHGDKSQSERDFVLREFRSGKSNILVATDVAARGLDVDGIKYVINFDYPQNSEDYIHRIGRTGRSNTKGTSFAFFTKNNAKQAKALVDVLREANQEINPALENLARNSRYDGGGGRSRYGGGGGGGRFGGGGFKKGSLSNGRGFGGGGGGGGEGRHSRFD
inactive: C15; pair source set: Curagen_low_conf -0.475 | C15; pair source set: Finley_Y2H 0.053 | CG8813 -0.848 | Lamtor3 0.248 | Nplp1 -0.193 | Rm62 -0.712 | Traf-like 0.928 | row 0.558

B4: oxt (protein)
chain: MEQSVSARWLKRYRAFFLILLLIVAIQLFLAYKSLDIVGGGSGSGFDAAEAPASPPPPHAQARVQPPARTKLTAQQLGFQPECDILAREAISALQRAKTKDCREHIAQIACAIQAGRFYAPQLRSSCPAGNHTANVSLGCFKDEKDRRLLAGYYSSSKTSNSPAKCVELCLQSGYPYAGVQYGRECFCGYDPPPKASKLPDSSCNTKCLGNAKEICGGFYAMNIYETGIAKFTAQLAATTPSEETKRVRIAFLLTLNGRALRQVHRLLKALYAPEHVYYIHVDERQDYLYRKLLELESKFPNIRLARKRFSTIWGGASLLTMLLQCMEDLLQSNWHWDFVINLSESDFPVKTLDKLVDFLSANPGRNFVKGHGRETQKFIQKQGLDKTFVECDTHMWRIGDRKLPAGIQVDGGSDWVALSRPFVGYVTHPREDDELLQALLKLFRHTLLPAESFFHTVLRNTKHCTSYVDNNLHVTNWKRKQGCKCQYKHVVDWCGCSPNDFKPEDWPRLQATEQKSLFFARKFEPVINQAVLLQLEEWLYGPYTSEYANLHGYWQSLYHHEDVHGSGDDLARSIGDSVMRLSARQAKLYPLELIELTHYLHRDQYKGFLVRYRARGSTGKPLHLETRVRPTQQGKLARNARFSKRLRNFEVSTDFDQKEQIARNFGKLLGPQSDLLLSYTLQANADSGAASHSYNLTLLWIDPLGRLQDFNELHVEDSTSDVINHSKTLLKHPITPGIWTAKLIGRNSIYAQLKFLIAPLAYYKGYPLAKSSDAEALNAGLTVALPEDFEMPVEWQQHLQTDDEQFTMREESLAKGKMLGQELHSWIDGLVGQFFQLRESCVVEADSEVSLPLCSDAPWSSLAPDPKSDVDALLK
inactive: Baldspot 0.0528 | EMC5 -0.000675 | Ude 0.189

B5: Blos2 (protein)
chain: MDKPTTSAAAAAAQDSNLLPDSPQHGPTLSSASSFEALTRHDPNLSRLATKMFNKTEEYITHELNAPLEDYKLLEEMNKATIAKYKDMRQIAENLNTSTSELSLKFQQLAPMMQQIDEISDTVDKLEAAAYKLDAYSIALENRVKCVLQRKSGGGQVAQ
inactive: Blos1 2.29 | Tm1 1.6 | mldr 0.813
